We go through seven compounds from PubChem BioAssay (NCI).

This is part of a sample that, as a whole, favours compounds with a hit. Of some 83,000 tested, about 20% had one in any assay.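 Activity criterion: percent growth below 10, measured after cells in 96-well plates were exposed to a single compound concentration for 48 hours.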 Values without a mark were called inactive. The source made the active and inactive calls.

Common to all, as to assay: NCI-60 one-dose screen, 48 h (100 = growth as untreated, 0 = no growth, -100 = all killed)
Settings in all cases: 10 µM unless noted

Test [1] relates to HCT-15 colon.
Test [2] relates to SNB-75 CNS.
Test [3] has as its system SNB-19 CNS.
The subject of test [4] is PC-3 prostate.
Test [5] has as its system SK-MEL-5 melanoma.
Test [6] concerns UACC-62 melanoma.
Test [7] concerns LOX IMVI melanoma.
The test system of test [8] is SK-MEL-28 melanoma.
Test [9] relates to HT29 colon.
Test [10] deals with U251 CNS.

Consider `O=C(Nc1cccc(-n2ccc3c(NC(=O)c4ccccc4)nccc32)c1)c1ccc(Cl)c(Cl)c1`, for which the growth in test [1] is -62% (active); in test [2] it was 2.32% (active); in test [3], -40.3% (active); in [4], -60.5% (active); in test [5], -100% (active); in test [6], -61.3% (active). The figures for the growth in [7] and in test [8] were -84.4% (active) and -60.4% (active), respectively.
`O=C(O)CSc1ccc(NCc2oc(CO)cc(=O)c2O)cc1`: the growth in test [1] is 107%; in [9], 99.5%; in test [3], 110%; in [10] it was 103%; in test [4], 98.8%; in [5], 99.8%. In addition, the results for the growth in [6], in test [7] and in [8] were 102%, 91.7% and 104%, respectively.
For `C=C1C(=O)O[C@H]2[C@H]1CC/C(COC(=O)NCc1cccc(OC)c1)=C\CC[C@@]1(C)O[C@@H]21`, the growth in [1] was -3.38% (active); in [9], -29.9% (active); in test [3] it was 69.9%; in test [10] it was 39.4%; in [4], 40.1%; in [5], 29.8%. The growth in test [6] is 31.5%; in test [7], 5.61% (active); in test [8] it was 22.5%.
In the case of `CCN(CC)CCCCCCCCNc1c2ccc(Cl)cc2nc2ccc(OC)cc12`, the growth was -39% (active) in test [1]; -85.6% (active) in test [2]; -30.9% (active) in test [3]; -56.4% (active) in [4]; -97.7% (active) in test [5]; -82.1% (active) in [6]. Also, the values for the growth in test [7] and in test [8] were -78.2% (active) and -85.8% (active), respectively.
Turning to `O=C1OC(/C=C/c2ccccc2)=NC/1=C/c1ccccc1[N+](=O)[O-]`, the growth in [1] is 97.9%; in test [9], 98.2%; in test [3], 104%; in [10], 100%; in test [4] it was 92.7%; in test [5], 99.8%. Also, the results for the growth in test [6], in [7] and in test [8] were 110%, 89.1% and 97.3%, respectively.
In the case of `COc1ccc(Nc2nc(N)nc3c(=O)[nH]ccc23)cc1`, the growth in test [1] was 109%; in test [9] it was 103%; in [3], 101%; in [10], 115%; in [4], 81.5%; in [5], 111%. Further, the growth is 111% in test [6], 102% in test [7] and 124% in [8].
`CCCCCCCCN(CCCCCCCC)C(=O)CCl`: the growth in test [1] was 96.1%; in [9] it was 114%; in [3] it was 97.5%; in test [10] it was 101%; in [4], 85.6%; in test [5] it was 88.6%. Also, the growth in test [6] was 82.9%; in [7] it was -63.3% (active); in [8], 110%.
